# Source: PubChem BioAssay (National Center for Advancing Translational Sciences (NCATS))
# SW480 rereplic – DNA re-replication induction in SW480 cells. Potency, µM (titrated, usually from 46.1 µM), without a hit: top-dose re-replication activation, usual class: activators. 1.8% of 340,000 active. SW480 DNA re-replication, Hoechst DNA content imaging, 48 h; further: potency means the concentration at half of the fitted maximal effect; % of control where 0% means no effect; nearly all actives have a fitted effect of over 55% in size
#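 250 cells/well; 23 nL cpd via pin tool; 48 hr, 37 C, 5% CO2; Hoechst 40 min; imager read of total nuclear intensity, ex 405/em 500-530 nm.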
# MCF10A rereplic – induces DNA re-replication in MCF 10a normal breast cells; MCF 10A DNA re-replication, Hoechst nuclear intensity, 48 h; Potency, µM (titrated, usually from 46.1 µM), without a hit: top-dose activity, positive = re-replication, most hits filed as activators; 2.9% of 350,000 active; AID 624296; further: potency means the concentration at half of the fitted maximal effect; % of control where 0% means no effect; nearly all actives have a fitted effect of over 50% in size
# KB-3-1 cytotox – kills parental KB-3-1 adenocarcinoma cells | KB-3-1 viability, CellTiter-Glo ATP luminescence, 72 h | Potency, µM (top dose mostly 46.1 µM), actives largely listed as cytotoxic | 1.4% of 400,000 active; further: potency means the concentration at half of the fitted maximal effect; on the % scale 0 is the no-effect control and ±100 the full control effect; nearly all actives have a fitted effect of over 60% in size
#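 Cytotoxicity measured as CellTiter-Glo luminescence after 72 h at 37 C. Compound titrations were pinned onto drug-naive KB-3-1 parental adenocarcinoma cells grown in DMEM with 10% FBS, and normalized data fitted to concentration-response curves.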
# KB-V1 cytotox – KB-V1 MDR subline cytotoxicity. 3.4% of 400,000 active. Potency, µM (highest dose often 46.1 µM), actives largely listed as cytotoxic. KB-V1 MDR cells viability, CellTiter-Glo, 72 h; further: potency means the concentration at half of the fitted maximal effect; on the % scale 0 is the no-effect control and ±100 the full control effect; nearly all actives have a fitted effect of over 60% in size
#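 Readout: CellTiter-Glo luminescence, 10 min after addition. Cells: KB-V1 MDR subline, 72 h at 37 degrees C with compound. Analysis: corrected, normalized data fitted to concentration-effect curves.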
# D3 antag – blocks the human D3 dopamine receptor; P35462; AID 652054; 2.5% of 360,000 active; D3R cells, DiscoveRx beta-arrestin luminescence, antagonist mode; hits give low values; max response, negative = inhibition, %; in the data active means max response below about -50%; inconclusive means no clear call, values can overlap the other calls; further: on the % scale 0 is the no-effect control and ±100 the full control effect
# Target sequence (P35462 whole entry, looked up): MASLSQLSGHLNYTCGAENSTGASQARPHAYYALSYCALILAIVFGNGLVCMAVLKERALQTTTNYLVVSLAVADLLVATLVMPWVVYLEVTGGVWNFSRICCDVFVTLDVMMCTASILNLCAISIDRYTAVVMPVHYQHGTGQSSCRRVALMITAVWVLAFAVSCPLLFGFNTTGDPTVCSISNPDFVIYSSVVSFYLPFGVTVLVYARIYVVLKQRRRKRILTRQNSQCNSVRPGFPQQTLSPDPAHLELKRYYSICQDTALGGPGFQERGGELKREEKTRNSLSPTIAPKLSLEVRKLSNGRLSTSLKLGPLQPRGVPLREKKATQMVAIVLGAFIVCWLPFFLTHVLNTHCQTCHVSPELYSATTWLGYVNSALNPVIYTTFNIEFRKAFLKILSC
#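 Cells expressing the human receptor were seeded at 1500 cells/well, incubated overnight at 37 degrees C in 5% CO2, then exposed to library compounds with dopamine controls for 90 minutes at 37 degrees C before luminescent detection.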
# DRD3 agonist – activates the human D3 dopamine receptor | D3R DiscoveRx beta-arrestin cells, luminescence, 90 min | 0.58% of 410,000 active | max activation, %; in the data active means max activation above about 30%; further: 0% is about no effect
#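 Agonist-mode cell screen: cells plated at 1500/well and incubated overnight at 37 °C, then exposed to library compounds for 90 min at 37 °C. Detection reagent was added for 30–60 min at room temperature, and luminescence was read.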
# * marks the source's active call; other numbers are inactive results; i = inactive; ? = inconclusive; · = no result shown; [ ] = another dose, or the depositor's remark. This is a sample that favours compounds with a hit; in the whole collection about 8.9% have one here. Unless noted, the call rests on the fitted dose curve; in most records, active means well fitted curve in the direction sought with a large enough effect; inconclusive means small, poorly fitted or top-dose-only effect, or another doubt; inactive means no such curve, though single readings can be large; an effect the other way counts as inactive or inconclusive.
SMILES,SW480 rereplic,MCF10A rereplic,KB-3-1 cytotox,KB-V1 cytotox,D3 antag,DRD3 agonist
O=[N+]([O-])c1ccc(N/N=C/c2sc(N3CCOCC3)nc2-c2ccccc2)c(S(=O)(=O)Nc2ccc(Cl)cc2)c1,10µM*,?,2.3µM*,i,-70*,-29
O=c1c2ccccc2nc(-c2ccco2)n1CCCn1ccnc1,-3%,-8%,i,8.2µM*,-20,2
CC(=O)c1sc(N/N=C\c2c(O)ccc3ccccc23)nc1C,3.3µM*,?,?,i,-54*,-10
O=C(Cn1cc(S(=O)(=O)Cc2cccc(Cl)c2)c2ccccc21)NCCc1ccccc1,·,·,i,i,·,1
Fc1ccc(-c2cc(-c3ccccc3)c3c(n2)-c2cc(F)ccc2OC3)cc1,·,·,i,i,·,-4
Cc1ccc(C2CC2C(=O)NNC(=S)Nc2cccc(Cl)c2)cc1 (configuration not stated),-2%,23%,i,i,?,2
Cc1nc(-c2ccc(Cl)cc2)sc1C1(C)CC(c2ccc(F)cc2)=NO1 (configuration not stated),-3%,10µM*,i,i,0,4
O=C(Cn1c2ncccc2c(=O)n1-c1ccccc1)Nc1ccc(F)c(F)c1,·,·,i,i,·,-11
C#CCn1c(COc2ccccc2C)nc2ccccc21,·,·,i,i,·,2
CCc1cc(C(=O)NC2CCCc3c2cnn3-c2ccc(F)cc2F)no1 (configuration not stated),·,·,15µM*,?,22,1
Cc1cc(C)n2nc(SCc3nnc(SCc4ccccc4C)s3)nc2n1,-20%,-7%,i,21µM*,33,21
O=CNc1cc(-c2cccc(F)c2)cn2c(-c3ccc(F)c(Cl)c3)cnc12,·,·,?,23µM*,-7,0
Cc1nc2c(-c3ccc(Cl)cc3)cnn2c2c1CCC2,2%,21µM*,i,i,18,15
COC(=O)c1ccccc1-c1ccc(/C=N/Nc2nc(N3CCCC3)nc(N3CCCC3)n2)o1,?,?,i,?,23,26
COC(=O)N/N=C\c1c(C)nn(-c2ccccc2)c1Cl,?,0%,i,i,-16,8
Cn1ccsc1=NC(=O)c1ccc(S(C)(=O)=O)c([N+](=O)[O-])c1,16µM*,15µM*,·,·,8,-12
CCCCn1c(-c2csc3c2CCCC3)n[nH]c1=S,1%,20%,i,21µM*,-8,10
Cc1ccccc1OCCNc1cc(N2CC(C)NC(C)C2)ccc1[N+](=O)[O-] (configuration not stated),4%,-4%,?,21µM*,?,-8
Nc1c(C(=O)Nc2nc3ccccc3s2)sc2nc(-c3cccs3)ccc12,?,4.1µM*,8.2µM*,i,-22,3
Clc1ccccc1-c1ccc(/C=N/Nc2nncc(-c3ccccc3)n2)o1,-2%,1%,i,i,-7,-1
COCCSc1nc2c([nH]c3ccccc32)c(=O)n1-c1ccc(OC)c(OC)c1,·,·,i,i,·,1
CCSc1nnc(NS(=O)(=O)c2ccc(OC)cc2)s1,-58%,0.73µM*,i,?,-7,3
O=c1c2ccccc2nc2sc(Nc3cccc(N4CCNCC4)c3)nn12,·,·,?,i,·,·
CC1CCN(C(=S)Nc2ccc(SC(F)F)cc2)CC1,-5%,-2%,i,i,-10,-21
FC(F)(F)c1ccc(Cl)c(Nc2nnc(-c3ccncc3)s2)c1,·,·,i,i,-56*,-8
SMILES,SW480 rereplic,MCF10A rereplic,KB-3-1 cytotox,KB-V1 cytotox,D3 antag,DRD3 agonist
CC(CCN1CCN(c2ccccn2)CC1)c1ccccc1 (configuration not stated),-2%,-7%,i,i,?,6
CC(C)N(Cc1nc(-c2ccc(Cl)cc2)no1)C(=O)C(c1ccccc1)c1ccccc1,24%,13%,?,?,-26,-5
CC(Sc1ccc2c(c1)OCCO2)C(=O)Nc1ncc(Cl)cc1Cl (configuration not stated),-11%,4%,i,i,-8,-4
O=C(Nc1cccc(Cl)c1)Nc1ccc(Br)cc1F,?,?,16µM*,21µM*,35,4
CC1(C)CC(NC(=O)C2CCN(S(=O)(=O)c3ccc(Cl)c(C(F)(F)F)c3)CC2)CC(C)(C)N1,-2%,4%,i,i,-8,-2
COc1ccc(/C=C2/CCc3ccccc3C2=O)cc1CN1CCOCC1,-695%,?,i,?,12,-1
CCOC(=O)c1c(C)[nH]c(C)c1S(=O)(=O)N1CCC(C(=O)NCc2ccc(OC)cc2)CC1,·,·,i,i,·,-11
COc1cccc(C(=O)NCCN2CCC(n3c(=O)[nH]c4ccccc43)CC2)c1,·,·,?,i,-78*,-15
Cc1nn(-c2cccc(Cl)c2)c2nc(-c3ccco3)cc(C(=O)O)c12,-5%,15µM*,i,i,3,5
CCN(CC1CCCN(CCc2cccc(F)c2)C1)C(=O)c1ccc(CSC)o1 (configuration not stated),4%,17%,·,·,-27,-17
Cc1nc(-c2ccc(S(=O)(=O)NCc3ccc(OC(C)C)cc3)cc2)co1,·,·,i,i,·,3
Cn1c2c(c(=O)[nH]c1=O)C(c1cccc(O)c1)C1=C(N2)c2ccccc2C1=O (configuration not stated),10µM*,?,16µM*,i,16,4
Cc1oc(-c2ccccc2F)nc1CN1CCC(C(=O)NCc2cccs2)CC1,7%,-3%,?,i,-52*,-1
CCOC(=O)N=Nc1c(O)n(CC(=O)OC)c2ccccc12,0%,18%,i,i,6,3
COc1ccc(NS(=O)(=O)c2ccc(-n3cccn3)cc2)cc1OC,·,·,?,i,·,-12
CC1CN(CC(O)c2ccc(Br)cc2)CCO1 (configuration not stated),-10%,-3%,i,i,1,2
CCOc1ccc(C(=O)NCCc2sc3nc(-c4ccc(Cl)cc4)nn3c2C)cc1OCC,·,·,·,·,·,7
Cc1ccc2nc(-c3ccccc3)cc(C(=O)N3CCN(S(=O)(=O)c4c(C)noc4C)CC3)c2c1,2%,?,i,i,50,5
